# Measurements published in PubChem BioAssay AID588726 (The Scripps Research Institute Molecular Screening Center, 2011).
# About 8,200 (2.3%) of roughly 360,000 compounds were called active. The sample holds actives, similar compounds and a random draw of the others, so the mix is not that of the screen. Rule as the data show it: active = inhibition above about 27%; inactive = the rest.
# Target: Fructose-bisphosphate aldolase (Mycobacterium tuberculosis (strain ATCC 25618 / H37Rv)) (UniProt P9WQA3)
# Sequence (P9WQA3 whole entry, looked up): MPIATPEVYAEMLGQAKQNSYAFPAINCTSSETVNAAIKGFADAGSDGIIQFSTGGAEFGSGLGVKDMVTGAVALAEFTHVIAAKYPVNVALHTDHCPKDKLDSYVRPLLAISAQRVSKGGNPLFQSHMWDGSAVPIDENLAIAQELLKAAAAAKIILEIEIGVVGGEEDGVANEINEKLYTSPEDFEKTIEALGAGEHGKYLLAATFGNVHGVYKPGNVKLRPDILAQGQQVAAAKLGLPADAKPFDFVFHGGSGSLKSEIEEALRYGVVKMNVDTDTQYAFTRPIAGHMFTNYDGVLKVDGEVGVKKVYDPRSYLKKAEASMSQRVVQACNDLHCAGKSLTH
# Experiment: Mtb FBA enzyme inhibitors, primary screen, biochemical, fluorescence, strain H37Rv (AID 588726);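 also: 0% = vehicle and 100% = reference inhibitor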
# Conditions: purified M. tuberculosis FBA, fluorescence read-out, at 1 µM, active compounds read high
row,Compound,inhibition
1,C[C@@H]1CN([C@H](C)CO)S(=O)(=O)c2ccc(C#CC3CCCCC3)cc2O[C@H]1CN(C)C(=O)Cc1ccncc1,-2.18% (inactive)
2,COc1ccc(C)cc1NC(=O)c1cc(-c2ccccc2)nc2c1cnn2C(C)C,1.87% (inactive)
3,CCN(CC(=O)Nc1cc(Cl)ccc1C)C(=O)CSCc1ccccc1,1.52% (inactive)
4,CN1CCN(c2ccc([N+](=O)[O-])c(Sc3nc4ccccc4[nH]3)c2)CC1,-3.38% (inactive)
5,CCOC(=O)Cc1c(C)nc2c(C#N)c(C)nn2c1C,46.4% (active)
6,COc1ccc(CCN2CC(C(=O)OCC(=O)NCc3ccccc3Cl)CC2=O)cc1OC (centres undefined),-0.32% (inactive)
7,COc1ccc2c(c1)N(C)/C(=C1/SC(=S)N(NC(C)=O)C1=O)S2,-4.56% (inactive)
8,Cc1c(C(=O)CN2CCOCC2)[nH]c2ccccc12,-0.51% (inactive)
9,CCOC(=O)c1c(-c2ccccc2)oc2ccc(OCC(=O)NN)cc12,58.4% (active)
10,COc1ccc(N2CCN(C(=O)COc3ccc4c(C)cc(=O)oc4c3)CC2)cc1,14.8% (inactive)
11,CCC1CCCCN1CCNC(=O)c1[nH]c(C)c(C(C)=O)c1C (centres undefined),-2.24% (inactive)
12,CCc1nc2c(OCC(=O)C(C)(C)C)cccn2c1N(C)C(=O)c1ccccc1F,-0.18% (inactive)
13,CC(C)C(OC(=O)c1cccs1)C(=O)NC1CCCCC1 (centres undefined),3.33% (inactive)
14,O=C(CN1CCN(S(=O)(=O)c2ccc(Cl)s2)CC1)N1CCCCC1,5.01% (inactive)
15,COc1ccc(-c2cc(=O)oc3cc(OCC(=O)N[C@@H](Cc4c[nH]c5ccccc45)C(=O)O)ccc23)cc1,6.63% (inactive)
16,CN1CCN(CCCNC(=O)c2ccc(/C=C3\Oc4ccccc4N(Cc4ccc(Cl)cc4)C3=O)cc2)CC1,80.8% (active)
17,COc1cccc2cc(C(=O)N(C)C)c(=O)oc12,-1.37% (inactive)
18,C=CCC(CC=C)(C(N)=O)c1ccccc1,-1.04% (inactive)
19,COc1ccc(-c2cn3ccc(C)cc3n2)cc1,70.2% (active)
20,Fc1ccccc1CNC(=S)Nc1ccc(Cl)cc1,0.3% (inactive)
21,CCCc1cc(=O)[nH]c(SCC(=O)N2CCN(S(=O)(=O)c3ccc(C)cc3C)CC2)n1,-1.1% (inactive)
22,Nn1c(SCC(=O)NC(=O)NC2CCCC2)nnc1-c1ccccc1F,0.25% (inactive)
23,Cc1cc(C)c2c(n1)sc1c(=O)n(-c3ccccc3)c(=O)[nH]c12,38.8% (active)
24,CN1C(C(=O)NCc2ccco2)CC2Cn3c(nc4ccccc43)C21 (centres undefined),2.79% (inactive)

row,Compound,inhibition
1,O=C(OCC(=O)N1CCc2ccccc21)c1ccc([N+](=O)[O-])cc1,-3.08% (inactive)
2,O=C1CC(Cc2ccc(Cl)cc2)C(=O)N1c1cc(Cl)ccn1 (centres undefined),-3.99% (inactive)
3,CC(C)Cc1ccc(-c2cc3nc(NCc4cccc(Cl)c4)ccn3n2)cc1,14.9% (inactive)
4,COc1ccc2c(c1)cc1n2CCN=C1NN,41.9% (active)
5,CCNC(=O)CN(c1ccc(C)cc1)S(=O)(=O)c1ccc(SC)cc1,-1.29% (inactive)
6,O=S(=O)(c1ccc(Cl)cc1)c1nc(-c2ccccc2F)oc1NCCN1CCOCC1,-1.99% (inactive)
7,CCNC(=O)COC(=O)CCNC(=O)c1cccc(C)c1,-2.08% (inactive)
8,Brc1cnc2ccccc2c1N1CCCCC1,51.2% (active)
9,Cc1cc(Nc2cc(N3CCN(C)CC3)nc(Sc3ccc(NC(=O)C4CC4)cc3)n2)n[nH]1,0.5% (inactive)
10,COc1ccccc1NC(=O)COC(=O)CNC(=O)C1CCCCC1,2.67% (inactive)
11,COc1ccc(NC(=O)N2CCCC(C(=O)Nc3ccccc3OC)C2)cc1 (centres undefined),1.71% (inactive)
12,Cc1nc2ccc(NC(=O)N3CCC(c4ccccc4)C3)cc2nc1C (centres undefined),72.4% (active)
13,Cc1cc(C)cc(OCC(=O)NNC(=O)c2cc3ccccc3oc2=O)c1,1.86% (inactive)
14,COc1cc(CCN=Cc2ccccc2O)c([N+](=O)[O-])cc1OC,1.91% (inactive)
15,COc1cccc(C(=O)Nc2ccc3nc4n(c(=O)c3c2)CCCCC4)c1,0.68% (inactive)
16,COc1ccc(-c2cc(C(=O)n3cnc4ccccc43)c3ccccc3n2)cc1,113% (active)
17,CC(Oc1cc2oc(=O)c3c(c2cc1Cl)CCCC3)C(=O)NCc1ccncc1 (centres undefined),26.1% (inactive)
18,CCC(=O)Nc1c(S(=O)(=O)c2ccccc2)c2nc3ccccc3nc2n1Cc1ccccc1,71.7% (active)
19,CCc1nccn1CCC(=O)N1CCCC(N2CCN(c3ccccc3F)CC2)C1 (centres undefined),-1.12% (inactive)
20,COc1ccc(C)cc1NC(=O)c1[nH]c(C)c(C(C)=O)c1C,0.08% (inactive)
21,Cc1cc(C(C)(C)C)cc(S(=O)(=O)Nc2ccc(C(=O)O)cc2)c1C,-1.68% (inactive)
22,CSc1c(SCc2ccccc2)cnn(Cc2ccccc2)c1=O,-0.17% (inactive)
23,COc1cccc(NC(=O)CN(C)C(=O)c2cc(Cl)nc3ccccc23)c1,2.95% (inactive)
24,CCOC(=O)c1[nH]c2ccc(C)cc2c1N=C(C)N(C)C,1.43% (inactive)

row,Compound,inhibition
1,COc1ccc(/C=C/C(=O)OCC(=O)Nc2cccc(Oc3ccccc3)c2)c(OC)c1,-1.32% (inactive)
2,CCc1ccc(-c2cc(C(=O)NCc3ccco3)c3ccccc3n2)s1,54.1% (active)
3,CC(C)CN(C(=O)c1ccc2c(c1)OCO2)C1CCS(=O)(=O)C1 (centres undefined),-0.95% (inactive)
4,Cc1cc(=O)n2[nH]c(-c3cccc(Cl)c3)cc2n1,32.4% (active)
5,CCCN(CCC)CC(O)COc1ccccc1C(=O)Nc1ccccc1 (centres undefined),0.32% (inactive)
6,CN(C)C(=O)c1cccn(Cc2cccc(C(F)(F)F)c2)c1=O,0.45% (inactive)
7,Cc1cc(NC(=O)CCN2CCN(Cc3ccccc3)CC2)ccc1Br,0.67% (inactive)
8,COc1ccc(CCNC(=O)c2ccccc2-c2ccccc2C(=O)O)cc1OC,2.28% (inactive)
9,COc1ccccc1NC(=O)COc1ccc(C(=O)OCC(=O)N(C(C)C)C(C)C)cc1OC,33.2% (active)
10,Cc1ccccc1Cn1nc(C)c(NC(=O)C(F)(F)F)c1C,-0.53% (inactive)
11,CCc1nnc(NC(=O)CSc2nc3ccccc3c(=O)n2CCCOC)s1,-4.95% (inactive)
12,CNC(=O)c1nnn(-c2ccccc2)c1C(=O)NC,3.79% (inactive)
13,COc1cccc(C2CC(c3ccccc3)=NN2S(=O)(=O)c2ccccc2)c1OC (centres undefined),0.19% (inactive)
14,CCOc1ccccc1N(CC(=O)NC1CCCCC1)C(=O)CCCC(=O)Nc1ccccn1,-0.58% (inactive)
15,O=C(CN(C(=O)c1csnn1)c1ccc(Br)cc1)NC1CCCC1,2.14% (inactive)
16,CCn1ccnc1CN1CCCC(C(=O)c2ccc3c4c(cccc24)CC3)C1 (centres undefined),8.92% (inactive)
17,COc1cc2c(cc1O)C(SC)=NC(C)(C)C2,0.86% (inactive)
18,Fc1cnc(N2CCOCC2)nc1NCc1ccccc1,15.4% (inactive)
19,Cc1ccc(-n2nc3c(c2NC(=O)c2ccc4c(c2)OCO4)CSC3)c(C)c1,0.86% (inactive)
20,CCCS(=O)(=O)Nc1c(C(=O)O)[nH]c2ccccc12,38.6% (active)
21,COc1ccc(C2CC(c3cccs3)=NN2C(=O)CSc2nnc(N)s2)cc1OC (centres undefined),3.05% (inactive)
22,FC(F)(F)c1ccccc1Cc1c(-c2ccccc2)nc2c3ccccc3ccn12,5.62% (inactive)
23,CC1=NN(C(=O)c2ccc(Br)cc2)C(O)(c2ccccc2)C1 (centres undefined),-1.19% (inactive)
24,CC(NC(=O)COc1ccccc1)C(=O)NC1=NCCS1 (centres undefined),2.42% (inactive)

row,Compound,inhibition
1,N#C/C(=C/c1ccc(N2CCCCC2)o1)C(=O)NCCc1c[nH]c2ccccc12,-32.6% (inactive)
2,Cc1ccccc1NC(=O)Cn1c(=O)n(CC2CCCO2)c(=O)c2ccccc21 (centres undefined),2.56% (inactive)
3,Cc1ccc(-n2c(=O)c(C#N)cc3c(=O)n4ccccc4nc32)cc1C,67% (active)
4,COc1ccccc1N(CC(=O)NC1CCCC1)C(=O)C1(C)CC(=O)N=C2C=CC(C)=CN21 (centres undefined),123% (active)
5,O=C(NCc1ccc(F)cc1)c1cc(C2CCCCN2C(=O)C2CCCCC2)on1 (centres undefined),-0.56% (inactive)
6,COc1ccc(-c2ccc(CCC(=O)O)n2NC(=O)c2ccc(C(C)(C)C)cc2)cc1,3.01% (inactive)
7,Cc1ccc(Cc2c(-c3ccccc3)nc3ccc(Cl)cn23)cc1,-2.09% (inactive)
8,COc1ccc2c(c1)c1ncn(Cc3ccccn3)c(=O)c1n2C,159% (active)
9,C[C@@H](C(=O)Nc1ccc2ccccc2c1)[C@@H]1C[C@@]1(C)[C@@H](NC(=O)c1cccnc1)c1ccccc1,-0.2% (inactive)
10,CC(C)CC(=O)N=C1SC2CS(=O)(=O)CC2N1CCc1ccccc1 (centres undefined),-1.54% (inactive)
11,CCOCCCNC(=O)c1cn(CC(C)C)c(=O)c2c1c1ccccc1n2C,25.3% (inactive)
12,Cc1ccc(S(=O)(=O)N2CCN(C(=O)Cc3sc(C)nc3-c3ccc(F)cc3)CC2)c(C)c1,-0.33% (inactive)
13,Cc1ccc(CN2CCC(N3CCC(C(=O)NCC4CCCO4)CC3)CC2)o1 (centres undefined),-1.69% (inactive)
14,COc1ccc(S(=O)(=O)Nc2ccc3oc(C)c(C(C)=O)c3c2)cc1,0.55% (inactive)
15,COc1cccc(CN2CCN(Cc3ccc4cccc(F)c4n3)CC2CCO)c1 (centres undefined),2.17% (inactive)
16,CC(=O)Oc1ccc2c(C)c(CC(C)O)c(=O)oc2c1 (centres undefined),"797% [above what the read-out allows, likely interference] (active)"
17,O=C(N=C1SC2CS(=O)(=O)CC2N1c1cc(Cl)ccc1Cl)C1CC1 (centres undefined),0.93% (inactive)
18,CCc1ccccc1NC(=O)CCOc1ccccc1,0.8% (inactive)
19,COc1ccc(-c2oc3ncnc(NCCCO)c3c2-c2ccc(OC)cc2)cc1,58.3% (active)
20,Cc1cc(S(=O)(=O)c2cc3ccc(O)c(C)c3oc2=O)ccc1F,72.4% (active)
21,CCOC(=O)CSc1nnc(NC(=O)C2CC(=O)N(c3ccc(F)cc3)C2)s1 (centres undefined),-1.95% (inactive)
22,O=C(NNC(=O)c1ccco1)Nc1ccccc1,-0.74% (inactive)
